# According to publication PMC7826789 (International Journal of Molecular Sciences, 2021):
# Tests used:
# Conditions in all cases: Compound Concentration (nM):1000
# [1] = system: INSRR
# [2] = system: INSR
# [3] = system: IRAK1
# [4] = system: IRAK3
# [5] = system: IRAK4
# [6] = system: ITK
# [7] = system: JAK1(JH1domain-catalytic)
# [8] = system: JAK1(JH2domain-pseudokinase)
# [9] = system: JAK2(JH1domain-catalytic)
# [10] = system: JAK3(JH1domain-catalytic)
# [11] = system: T1, JNK1
# T1 construct: gene MAPK8
# [12] = system: T2, JNK2
# T2 construct: gene MAPK9
# [13] = system: T3, JNK3
# T3 construct: gene MAPK10
# [14] = system: KIT(A829P)
# [15] = system: KIT(D816H)
# [16] = system: KIT(D816V)
# [17] = system: KIT(L576P)
# [18] = system: KIT(V559D)
# [19] = system: KIT(V559D,T670I)
# [20] = system: KIT(V559D,V654A)
# 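Further: KINOMEscan scanMAX binding as percent activity remaining versus control; lower means stronger binding.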
SMILES,Percent Control [1] [%],Percent Control [2] [%],Percent Control [3] [%],Percent Control [4] [%],Percent Control [5] [%],Percent Control [6] [%],Percent Control [7] [%],Percent Control [8] [%],Percent Control [9] [%],Percent Control [10] [%],Percent Control [11] [%],Percent Control [12] [%],Percent Control [13] [%],Percent Control [14] [%],Percent Control [15] [%],Percent Control [16] [%],Percent Control [17] [%],Percent Control [18] [%],Percent Control [19] [%],Percent Control [20] [%]
C/C(Nc1ccc(S(N)(=O)=O)cc1)=C1/C(=O)Nc2ccccc21 [GW335962X],100,66,82,88,91,100,100,61,73,52,32,31,30,76,73,92,90,100,80,87
COc1cc2ncnc(Nc3ccc4c(cnn4Cc4ccccc4)c3)c2cc1OC.Cl [GW282449A],100,100,100,100,100,100,100,92,100,100,100,100,100,100,100,100,100,98,100,93
O=C1Nc2ccc(C(=O)c3ccco3)cc2C1=Cc1cc(Cl)c(O)c(Cl)c1 [GW406108X],100,91,86,100,64,100,100,7.3,47,2.1,64,70,64,83,69,81,38,52,78,100
NS(=O)(=O)c1ccc(N/N=C2\C(=O)Nc3ccc(C(=O)NCc4ccncc4)cc32)cc1 [GW300657X],89,100,71,91,96,99,88,50,64,37,55,40,38,47,14,61,83,87,89,100
Cl.O=C(Nc1ccc(Oc2ccc3[nH]c(NC(=O)c4ccco4)nc3c2)cc1)Nc1cc(C(F)(F)F)ccc1F [GW683134A],100,88,91,100,89,97,100,90,94,87,85,86,100,15,96,48,0,0,2.3,10
COc1cc(/C=N/Nc2ncnc3[nH]ncc23)ccc1O [GW578748X],100,94,31,100,61,100,100,0.6,47,47,40,49,37,36,26,22,51,44,100,52
COC(=O)Nc1nc2ccc(Oc3ccc(NC(=O)Nc4cc(C(F)(F)F)ccc4F)cc3)cc2s1.Cl [GW693917A],100,68,97,100,90,74,71,80,57,61,87,60,79,1.9,39,61,0,0.2,2.5,20
Nc1ncnc2occ(-c3ccc(NC(=O)Nc4cc(C(F)(F)F)ccc4F)cc3)c12 [GW770249X],100,90,95,100,100,100,79,80,62,100,99,9.2,100,7.5,32,14,0,0,0.5,7.5
Cc1cc(O)cc(C)c1/C=C/c1cncc(C(N)=O)c1 [GW435821X],100,93,100,100,100,94,100,59,92,100,84,100,100,92,65,90,4.4,1,100,95
NS(=O)(=O)c1ccc(Nc2ncc(-c3ccccc3)o2)cc1 [GW572399X],100,100,99,100,100,90,100,87,100,71,64,100,99,92,100,100,37,26,92,100
COc1cc2ncn(-c3cc(O[C@H](C)c4ccccc4Cl)c(C(N)=O)s3)c2cc1OC [GSK237701A],100,100,64,70,98,82,100,70,46,100,88,79,81,11,14,14,34,33,12,81
Cl.O=C(Nc1ccc(Oc2ccc3[nH]c(NC(=O)c4ccccc4)nc3c2)cc1)Nc1cc(C(F)(F)F)ccc1F [GW709042A],100,85,89,100,86,100,99,96,100,77,85,99,100,20,84,79,2.9,0.8,4.9,20
COc1ccccc1-c1cc(/C=C2\C(=O)Nc3ncc(Br)cc32)cc(Br)c1O [GW442130X],100,87,74,100,85,100,100,100,82,55,52,43,30,100,100,100,76,65,100,62
COc1ccc2c(-c3ccnc(Nc4cccc(OC(F)(F)F)c4)n3)cnn2n1 [GW810372X],100,90,19,80,100,100,100,7.5,62,65,22,60,41,83,77,87,88,88,86,100
CC1=C(C(=O)Nc2ccc3[nH]ncc3c2)C(c2ccc3ccccc3c2)CC(=O)N1 (stereo not shown) [GSK270822A],100,100,72,67,100,75,82,90,9.6,3.4,78,80,82,55,70,78,71,72,84,98
Cl.O=S1CCN(Cc2ccc(-c3ccc4ncnc(Nc5ccc(OCc6ccccc6)c(F)c5)c4c3)o2)CC1 [GW576924A],100,100,100,100,100,100,100,89,100,100,100,100,100,100,100,100,100,100,94,100
COc1cc(N2CCN(C(C)C)CC2)ccc1Nc1nc(Nc2ccc(F)cc2C(=O)NC[C@@H](O)CO)c2cc[nH]c2n1 [GSK1392956A],1.4,1.1,90,86,89,100,94,89,100,88,0,0.1,0.1,88,57,100,100,100,96,98
CCn1c(-c2nonc2N)nc2c(C#CC(C)(C)O)nc(OCCNC)cc21.Cl [GSK949675],100,100,92,100,88,100,100,100,96,87,97,100,96,98,22,13,100,100,100,100
NS(=O)(=O)c1ccc(N/N=C2\C(=O)Nc3ccc(Cl)cc32)cc1 [GW280670X],100,100,100,100,100,100,100,80,100,100,84,100,100,100,100,100,67,81,100,58
CN(C)CCNC(=O)Nc1ccc(N(C)c2ccnc(Nc3ccc(CS(C)(=O)=O)cc3)n2)cc1.Cl [GW830900A],99,75,59,31,80,83,100,33,30,40,43,65,55,31,45,52,0,0,14,72
